# Reference: ChEMBL document CHEMBL3988442, “University of Dundee, Small-Polar-MMV Screening Library” (2021)
# Hit rate of the full screen: of about 48,000 compounds, about 13,000 (27%) showed an effect of 50% or more. Some of the results follow.
# System: Wolbachia pipientis
# Test: Anti-Wolbachia Cell-Based Screen
# Type: functional
# Design: scale not given: in the data most compounds retested in dose-response had high values
# Details: 5 µM
row,SMILES,Percent Effect
1,CC(C)C(C)N(C)Cc1nnc(-c2ccc(Br)s2)o1 (centres undefined),27.84%
2,COc1ccccc1C1CNC(=O)c2nc(-c3c(C)n[nH]c3C)[nH]c2C1 (centres undefined),-21.26%
3,CCc1ccc(C(=O)NCc2cccc(S(=O)(=O)NC)c2)o1,104.9%
4,CC(=O)N1CCCCC1c1nc2c(c(N3CCCCC3)n1)CN(C)CC2 (centres undefined),-9.745%
5,Cc1ccccc1CN1CCC(NCC2CNc3ccnn3C2)CC1 (centres undefined),8.316%
6,COc1ccc(C(CN2CCN(C)CC2)Nc2ncccn2)cc1 (centres undefined),-1.255%
7,O=C(Nc1cc(CSCCO)ccn1)c1cc2ccccc2[nH]1,-29.11%
8,COc1cccc(N2CCN(C(C(=O)O)c3ccc(OC)nc3)CC2)c1 (centres undefined),-2.782%
9,NC(=O)CN1CCCC(c2cncc(Nc3ncccn3)n2)C1 (centres undefined),117.4%
10,Cc1ccc(C(=O)N2C[C@H](NS(C)(=O)=O)[C@@H](C(C)C)C2)cc1F,7.707%
11,CC(=O)N1CCc2ccc(NC(=O)c3cn(C)nn3)cc2C1,105.1%
12,CC(NC(=O)NC1CCN(Cc2ccccn2)CC1)c1nncn1C (centres undefined),0.2394%
13,O=C(c1cc(F)ccc1F)C1CCN(C(=O)c2ccc(=O)[nH]n2)CC1,6.401%
14,Cc1cc(C)n(C2CN(Cc3ccc(C(=O)N4CCCC4)cc3)C2)n1,-4.233%
15,COCC(=O)N1CCC2(CCCN(Cc3cnn(C)c3)C2)C1 (centres undefined),0.82%
16,Cc1nc(CN(C)C2CCN(CC(=O)NC3CCOCC3)C2)no1 (centres undefined),-6.239%
17,Cl.Cn1ccnc1N1CCN(C(=O)Cc2ccccc2)CC1,103.6%
18,CN(CC1CCCCC1)C(=O)c1cn(C)nc1-c1cccnc1,20.64%
19,Cn1nc(Cn2cccc2)c2c1CN(Cc1ccsc1)C2.O=C(O)C(F)(F)F,0.5842%
20,Cc1cnn(CC2CCCN2C(=O)c2cn(C)c3ccccc23)c1 (centres undefined),141.3%
21,CCn1c(C)nnc1CN(C)C1CCN(Cc2c(C)noc2C)C1 (centres undefined),-8.892%
22,Cc1ccc(C(=O)N2CCc3ncc(Cn4cccn4)n3CC2)o1,95.36%
23,CC(C)c1nc(CC(=O)N2CCCC(n3cncn3)C2)cs1 (centres undefined),-6.104%
24,CC(C)C(C(=O)O)c1cccc(Cl)c1 (centres undefined),-23.59%
25,O=C(Cc1ccc(F)cc1Cl)N1CC[C@H](CO)[C@@H](O)C1,3.077%
26,Cc1nn(CN(CC(C)C)C2CC2)c(=O)c2noc(C)c12,-9.201%

row,SMILES,Percent Effect
1,COCCNC(=O)CCc1c(C)nn(-c2nc(C)c(C)c(=O)[nH]2)c1C,-2.178%
2,NC(=O)C1CN(c2ccc3c(Cl)ccnc3c2F)CCO1 (centres undefined),-12.11%
3,CNS(=O)(=O)CC1CCCN1C(=O)c1ccc2cc[nH]c2c1 (centres undefined),-9.261%
4,Cc1cc(NCCOCCS(C)(=O)=O)nc2ccccc12,-11.25%
5,CNC(=O)c1cc(C2CCCN2)n[nH]1.Cl (centres undefined),155.4%
6,Cn1cnc2c1C(COCC1CCOCC1)CN(Cc1ccccn1)C2.O=C(O)C(F)(F)F.O=C(O)C(F)(F)F.O=C(O)C(F)(F)F (centres undefined),-22.25%
7,O=C(O)C(F)(F)F.OCCN1CCC2(CCc3cc(-c4ccoc4)ccc32)CC1,-5.602%
8,CCNC(=O)NCc1nn(CCN2CCCC2)c(=O)c2ccccc12,106.7%
9,Cc1csc(N(C)C(=O)C2CC(=O)N(c3ccccc3Cl)C2)n1 (centres undefined),9.936%
10,Cc1nn(C)c(C)c1C1CCCN1CC(=O)NC(C1CC1)C1CC1 (centres undefined),8.112%
11,COc1ccc(N(C(=O)c2cnc(C)cn2)C(C)C)cc1F,9.374%
12,CN(C)CCN1C[C@@H]2OCCN(Cc3cnn(C)c3)[C@@H]2C1,-15.62%
13,CNc1cncc(C2CCN(C(=O)c3coc(C)n3)CC2)n1,81.53%
14,CN(C)C(=O)CN1CCCN(CC2CCOc3ccccc3C2)CC1 (centres undefined),-6.111%
15,Cc1cc(C)cc(NC(=O)N(CCC#N)CCCN(C)C)c1,13.87%
16,CCNC(=O)N(C)C1CCCc2nc(C)sc21 (centres undefined),9.089%
17,Cc1ccc(N(C)C2CCN(C(=O)c3ccsc3)CC2)nn1,-0.5839%
18,CCOC(=O)[C@]12CCCN(Cc3nccs3)C[C@H]1CN(S(C)(=O)=O)C2.O=C(O)C(F)(F)F,-4.113%
19,CC(C)(C)C(=O)N1CCCC1c1nccnc1Cl (centres undefined),155.8%
20,Cc1cccc(NC(=O)C2CCc3ccccc3N2)c1.Cl (centres undefined),2.596%
21,NC(=O)C1CN(C(=O)c2ccc(F)cc2)CCN1CCc1ccccc1 (centres undefined),127.4%
22,O=C(NCc1csc(Br)c1)c1ccc(=O)[nH]n1,9.228%
23,CC(C)Cc1noc(CN(C)C(=O)CCNC(=O)c2ccccc2F)n1,-3.806%
24,Cn1nc2c(cc1=O)CN(Cc1nc(-c3ccoc3)no1)CC2,-6.043%
25,CCN(CC)C(CNS(=O)(=O)c1ccc(C(=O)NC)cc1)c1ccco1 (centres undefined),0.6188%
26,Cl.NCCCNS(=O)(=O)Cc1ccc(Br)cc1,-40.39%

row,SMILES,Percent Effect
1,COc1ccc(CN2CC(O)CN(C(=O)OCC(C)(C)C)CC2=O)cc1 (centres undefined),112.6%
2,CNC(=O)C1CCCCN1C(=O)c1csc(-c2ccccc2)n1 (centres undefined),-0.9781%
3,COc1ccc(S(=O)(=O)NCCC(O)c2cc(C)oc2C)c(C)c1 (centres undefined),2.617%
4,Cc1cc(CNC(=O)Nc2cccc(COCCOC(C)C)c2)no1,4.138%
5,CN(CC1Cc2ccccc2CN1C)c1nc(N)nc2c1CCNCC2 (centres undefined),-3.797%
6,CCCc1nc(C)cc(N2CCC3(CCC(=O)N(CCCO)C3)CC2)n1,11.58%
7,CC(=O)NCc1ccc(C(=O)N2CCCc3c(F)ccc(C)c32)cc1,-14.03%
8,Fc1ccc(Cn2ncc3c2CN(c2noc(C4CC4)n2)C3)cc1,2.089%
9,CCNC(=O)C1CCCN(c2ccc3ccc(F)cc3n2)C1 (centres undefined),95.98%
10,CCC(=O)N1CCCCC1c1nc(O)c2c(n1)CN(S(=O)(=O)CC)CC2 (centres undefined),126.4%
11,CCCc1cc(C(=O)N2CC(c3ccncc3)C2)ccn1,-34.73%
12,Cn1ccc(C(=O)N2CCCC(c3cc4cccnc4c(O)n3)C2)n1 (centres undefined),126.9%
13,CCCC1(CO)CCCN(Cc2nccs2)C1 (centres undefined),-16.5%
14,NCC1Cc2cc(Oc3cc(F)c(CN4CCCC4)c(F)c3)ccc2O1 (centres undefined),-5.798%
15,O=C1CC2(CCSC2)C(=O)N1Cc1ncc(-c2ccccc2)o1 (centres undefined),-14.26%
16,NC(=O)C1CCN(c2nccc(-c3c[nH]nc3C3CCCCC3)n2)CC1,81.82%
17,CNc1ncc(CN(C)C(=O)[C@@]23CNC[C@@H]2CN(C(=O)C2CC2)C3)cn1,-3.257%
18,CC(CNC(=O)c1ccc(F)cc1Cl)N1CCCC1 (centres undefined),2.022%
19,Cn1cccc1C(=O)N[C@@H]1CN(Cc2cccs2)[C@@H]2COC[C@@H]21.O=C(O)C(F)(F)F,-0.8834%
20,CCOc1ccc(-c2ccc3c(c2)OCO3)cc1C(N)=O,-6.962%
21,CCN(Cc1ccncc1)C1CCCN(Cc2ccc(F)cc2Cl)C1 (centres undefined),-7.648%
22,O=C1CCC(=O)N1CCN1CCOC(c2ccsc2)C1 (centres undefined),-5.454%
23,COC(=O)c1ccc(NC(C)c2ccc3c(c2)CC(=O)N3)nn1 (centres undefined),83.43%
24,CCC(=O)N1CCCC1C(=O)N1CCC(Cc2ccc(F)cc2)CC1 (centres undefined),110.1%
25,CN(C)S(=O)(=O)N1CCC2(CC1)CC(Oc1ccccn1)CO2.O=C(O)C(F)(F)F (centres undefined),-11.89%
26,CC(=O)N(Cc1noc(C)n1)C1CCN(Cc2ccon2)C1 (centres undefined),2.71%

row,SMILES,Percent Effect
1,Nc1nc(CCC(=O)N2C[C@H](c3ccccc3)[C@@H](N)C2)cs1,-7.394%
2,CS(=O)(=O)c1snnc1C1CCCN(Cc2ccncc2)C1 (centres undefined),95.13%
3,CCc1n[nH]c(C2CN(C(=O)c3ccnc(C4CC4)n3)CCO2)n1 (centres undefined),101.3%
4,Cc1noc(C)c1-c1cccc(C2CN(CC(=O)N(C)C)CCO2)n1.O=CO (centres undefined),138.9%
5,Cc1nn(C)cc1-c1ccnc(N(C)Cc2ccon2)n1,9.555%
6,CCCS(=O)(=O)N1CCc2nc(N3CCOCC3)nc(N(C)C)c2C1,5.75%
7,Cc1cccc(O[C@H]2COCCN(C3CCC3)C2)n1,0.8237%
8,Cc1cc(-c2c(C)c(-c3cnn(C)c3)nc(N)c2C#N)oc1C,17.25%
9,CCc1cc(NC2CCN(S(C)(=O)=O)CC2)n2nc(C)c(C)c2n1,-8.298%
10,COc1c(C2CCCN2CC(=O)NCc2ccccn2)c(C)nn1C (centres undefined),101.4%
11,CCNC(=O)NC(=O)CNC(C)(C)c1ccc2c(c1)OCO2,117.5%
12,COc1cc2ccn(CCCO)c(=O)c2cc1F,-13.96%
13,CN1CCN(C2CCN(Cc3noc(C4CC4)n3)CC2)C1=O,10.17%
14,CCn1c(=O)c2cc(S(N)(=O)=O)ccc2n(CC)c1=O,133.6%
15,Fc1ccc(CNCC2Cn3nncc3CO2)cc1.O=C(O)C(F)(F)F (centres undefined),10.26%
16,COc1ccc(Cl)cc1NCC(=O)NCc1cccnc1OC,108%
17,CSCC(C)(O)CNc1cccc(F)c1C(C)=O (centres undefined),5.644%
18,Cc1cc(C)c(C(=O)N2CCC3(CCCN(CC(C)(C)C)C3)C2)[nH]1 (centres undefined),-1%
19,Cc1c[nH]c(CN(C)C(C(=O)O)c2c(F)cccc2OC(C)C)n1 (centres undefined),2.457%
20,Cc1ccc2c(c1)C(NC(=O)N(C)C)CC21CCN(C)CC1.O=C(O)C(F)(F)F (centres undefined),102.1%
21,O=C(c1cn(CC(=O)N2CCCCCC2)c2ccccc12)C1CC1,-6.817%
22,CCN1CCC(CC(=O)NCc2cc(C)nn2C)CC1,-11.94%
23,Cc1ccsc1[C@@H]1CCN(C(=O)CCOc2ccccc2)C[C@H]1O,-3.102%
24,CN(CCn1cccn1)S(=O)(=O)N1CCCC1c1ccco1 (centres undefined),-2.44%
25,Cc1ccc(S(=O)(=O)Nc2c(C)nn(C)c2C)cc1C,-30.32%
26,Cn1ccc(NC(=O)Cc2cccc(F)c2)n1,-26.85%
